The supplement of paper PMC12819154, “High-throughput peptide-centric local stability assay extends protein–ligand identification to membrane proteins, tissues and bacteria” (Nature Structural & Molecular Biology, 2025)

Compound: Nc1ncnc2c1ncn2[C@@H]1O[C@H](COP(=O)(O)OP(=O)(O)OP(=O)(O)O)[C@@H](O)[C@H]1O [adenosine 5'-triphosphate]
Assay: log2 fold change of tryptic peptide abundance, ligand vs vehicle (limited proteolysis) (log2 ratio); higher = more trypsin-susceptible (destabilized)
Details: ligand concentration: 5 mM; sample: E. coli desalted lysate; replicate design: treated before aliquoting
Protocol: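 HT-PELSA: desalted E. coli K-12 BW25113 lysate (with 12 mM MgCl2) incubated with 5 mM ATP (pH 7) or water for 30 min at 25 C, then a 4 min trypsin pulse at 22 C. Peptides were quantified by DIA-MS (4 replicates). Value is the peptide log2 fold change (treated/control); negative = stabilized. Scale: negative = ligand-stabilized region.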
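Also: lysate desalted by size exclusion to strip endogenous ATP, peptide intensities built from DIA-NN precursor signals, and peptides missing any value discarded before comparison.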

Target | log2 fold change
UniProt P21513 (peptide sequence: DNESLSLSILR, peptide start residue: 415) | 0.633
UniProt P10908 (peptide sequence: VDAGSWYSK, peptide start residue: 79) | -0.858
UniProt P0A6B4 (peptide sequence: QLAIFNTFCEGKPGQR, peptide start residue: 174) | 0.707
UniProt P33602 (peptide sequence: IAPYYHLFGSDELSQR, peptide start residue: 812) | 0.28
UniProt P42603 (peptide sequence: TPSAVDER, peptide start residue: 175) | -0.551
UniProt P00805 (peptide sequence: SVFDTLATAAK, peptide start residue: 274) | 0.366
UniProt P40719 (peptide sequence: RFTSDAAHELR, peptide start residue: 239) | -2.75
UniProt P52612 (peptide sequence: DRGQHVLLIMDSLTR, peptide start residue: 262) | -1.35
UniProt P76550 (peptide sequence: PISNGAFYR, peptide start residue: 210) | -0.83
UniProt P0AB77 (peptide sequence: AGMDSHGFGMASVR, peptide start residue: 67) | -0.449
UniProt P39208 (peptide sequence: RAGHFMPVALLK, peptide start residue: 119) | -1.52
